Data from PubChem BioAssay AID463173 (ICCB-Longwood Screening Facility, Harvard Medical School, 2010).
The whole screen tested about 52,000 compounds, of which about 4,300 (8.3%) were called active. This excerpt belongs to a sample that is enriched for actives. Unmarked numbers belong to inactive results. No stated cut-off is given here; in the data, active means survival mostly below about 52% (no sharp cut-off); inactive means mostly above about 56%.

What follows are compounds tested on DeltatarO mutant (assay: S. aureus survival, RN4220 and DeltatarO strains – OD600, teichoic acid synthesis inhibitors, primary screen (AID 463173)). Conditions: S. aureus RN4220 wild type/DeltatarO growth, OD600, 18 h, hits give low values, screened at 18.75 µg/mL (by protocol).

SMILES	survival
CCc1ccc(OCC(=O)Nc2ccc(Cl)c(-c3nc4ncccc4o3)c2)cc1	47%
COc1ccc(C)cc1NC(=O)C(CCSC)NS(=O)(=O)c1ccc2c(c1)oc(=O)n2C (centres undefined)	95%
CC(C)CCNC(=O)CSc1c2c(nc3ccc(Cl)cc13)CCCC2	51% (active)
CNC(=O)Cn1nc(-c2ccc(Cl)cc2)c2ccccc2c1=O	52%
NC(=O)c1nc(-c2ccc(F)c(F)c2)nc2c1[nH]c(=O)n2-c1cccc(Cl)c1	86%
COc1ccc(C2C=C(c3ccccc3)Nc3nc(NC(=O)/C=C/c4ccc(F)cc4)nn32)cc1 (centres undefined)	51%
CCOc1ccc(CCNC(=O)c2cn(C)c3ccc(S(=O)(=O)N4CCOCC4)cc3c2=O)cc1OCC	56% (active)
CC1=C(C(=O)Nc2ccc(C)cc2C)C(c2ccc(O)cc2)n2nc(SCC(=O)c3ccc(C)cc3)nc2N1 (centres undefined)	125%
CCN(c1ccccc1)S(=O)(=O)c1nnc(NC(=O)c2ccccc2OC)s1	47%
Oc1ccc(-c2cccc(-c3ccc(O)cc3)c2)cc1	27% (active)
CC(=O)Nc1ccc(S(=O)(=O)NC2(C(F)(F)F)C(=O)Nc3c2c(=O)[nH]c(=O)n3-c2cccc(Cl)c2)cc1 (centres undefined)	84%
Cc1ccc(OCc2nc(-c3ccc(C(=O)NCCc4ccc(Cl)cc4)cc3)oc2C)cc1	84%
CCN(CC)N=Nc1ccc(S(=O)(=O)N=C(C)O)cc1	87%
COc1ccc(Cc2nc3ccccc3n2Cc2ccccc2F)cc1	18% (active)
CCC(C(=O)Nc1ccccc1OC)n1c(C(=O)OC)cc2sc(Cl)cc21 (centres undefined)	-6% (active)
CCNc1nc(NC(C)(C)C)nc(Oc2ccc(=O)n(C)n2)n1	68%
COc1ccccc1-c1nc(S(=O)(=O)c2ccc(Cl)cc2)c(N2CCCCCC2)o1	60%
CCOc1ccccc1CNC(=O)c1cccn1-c1nnc(N2CCCC2)s1	102%
O=C(CN1C(=O)COc2ccc(S(=O)(=O)NC3CCCC3)cc21)NCc1ccccc1Cl	80%
CCOc1ccccc1CNC(=O)c1ccc2c(c1)nc1n2CCCCC1	87%
Cc1ccc(N2CCN(C(=O)c3nn(C)c4c3CS(=O)(=O)c3ccccc3-4)CC2C)cc1 (centres undefined)	56%

SMILES	survival
CCCOc1ccc(C(=O)N(Cc2cccs2)c2ccc(C)cc2)cc1	70%
Cc1ccc(C)c(NC(=O)C2CCCN2S(=O)(=O)c2ccc3c(c2)n(C)c(=O)c(=O)n3C)c1 (centres undefined)	38% (active)
CSc1ncc(C(=O)NCc2cccc(C)c2)c(-c2ccccc2)n1	55%
Cc1ccc(C(=O)CSc2nnc3ccc4ccccc4n23)cc1	60%
Cc1ccnc(NC(c2ccccc2F)c2ccc3cccnc3c2O)c1 (centres undefined)	-1% (active)
COc1ccc(-c2cc(C(F)(F)F)nc(SCC(=O)NCCc3ccc(OC)c(OC)c3)n2)cc1	59%
COc1ccc(C2C=C(c3ccc(Cl)cc3)Nc3nc(NC(=O)CCC(=O)O)nn32)cc1 (centres undefined)	74%
CCCCCOc1ccccc1Cn1c(=O)oc2ccc(C)cc21	5% (active)
O=C(Nc1cc(-c2nc3cc(Cl)ccc3o2)ccc1Cl)c1cccs1	59%
Cc1cccc(C)c1Nc1c(-c2ccsc2)nc2ccc(Cl)cn12	80%
Cc1ccc(C(=O)NCCSc2c[nH]c3ccccc23)cc1C	46% (active)
Cc1cccc(OCCn2c(-c3ccc(Cl)cc3)nc3ccccc3c2=O)c1C	77%
CCN(CC)C(=O)Cn1c(=O)sc2ccccc21	85%
CCOC(=O)c1ccc(N2C(=O)c3[nH]nc(-c4ccc(OC)cc4)c3C2c2ccc(C)cc2)cc1 (centres undefined)	81%
O=c1cc(-c2ccc(F)cc2)nc(SCc2nc(-c3ccccc3Cl)no2)[nH]1	117%
Cc1cc(O)c(C(c2ccc(F)cc2)N2CCCCC2)c(=O)n1Cc1ccco1 (centres undefined)	75%
NC(=O)CSc1nnc(Cn2cnc3ccccc32)o1	79%
Cc1csc2nc(COC(=O)COc3ccccc3F)cc(=O)n12	64%
CCOc1ccccc1N1CCN(S(=O)(=O)c2ccc(C3CCCCC3)cc2)CC1	50%
Cc1ccc(C(=O)Nc2nnc(S(=O)(=O)N3CCN(c4ccc(F)cc4)CC3)s2)cc1	56%
CCN(CC)CCN(C(=O)c1ccc(C(=O)OC)cc1)c1nc2ccc(Cl)cc2s1	-4% (active)

SMILES	survival
COc1ccccc1N1CCN(CC(O)COc2ccc(C)cc2C(C)(C)C)CC1 (centres undefined)	1% (active)
COC(=O)c1c(NC(=O)C2c3ccccc3Oc3ccccc32)sc2c1CCC(C(C)(C)C)C2 (centres undefined)	78%
Cc1cn(C)c(CC(=O)NCc2ccc(Cl)cc2)c1C(=O)O	102%
Cc1ccc(NC(=O)Cn2c(=O)n(Cc3ccc(F)cc3)c(=O)c3cccnc32)cc1C	91%
Cc1nn(-c2ccc(N3CCCC3)nn2)c(C)c1CCC(=O)Nc1ccc(F)c(Cl)c1	68%
Cc1ccc(NC(=O)c2cc(S(=O)(=O)NC3CCCCCC3)ccc2F)cc1F	92%
Cc1ccc2c(c1)CC(C)N2S(=O)(=O)c1nnc(NC(=O)CC(C)C)s1 (centres undefined)	59%
Cc1ccc(Nc2c(-c3ccc(Br)o3)nc3ccccn23)cc1	112%
COc1ccc(OC)c(NC(=O)CSC2=Nc3ccccc3C3=NC(CCC(=O)NCCc4ccccc4)C(=O)N23)c1 (centres undefined)	80%
CCC(=O)C1=C(c2ccc(OC)c(OC)c2)N(C(=O)CC)n2c(nnc2-c2ccc(C)cc2)S1	68%
COc1ccc(NC(=O)C(=O)Nc2ccc3nc4n(c(=O)c3c2)CCCCC4)c(OC)c1	84%
CCCS(=O)(=O)c1c(S(=O)(=O)CCC)c2cc(C(C)(C)C)ccn2c1C(=O)c1ccccc1	118%
CC1CCN(C(=O)C(C)Sc2nnc3c(n2)[nH]c2ccccc23)CC1 (centres undefined)	102%
COc1ccc(N2CCOCC2)cc1	89%
CC(C)c1ccc(NC(=O)C2CCCN(S(=O)(=O)c3cccc4cccnc34)C2)cc1 (centres undefined)	71%
COc1cc(C2c3c(-c4ccccc4O)n[nH]c3C(=O)N2Cc2ccncc2)ccc1O (centres undefined)	90%
Cc1ccc(C(=O)Nc2c(C(=O)Nc3ccc(C)c(C)c3)sc3nc(C)cc(C)c23)cc1	54%
CCOc1ccc(NC(=O)c2nn(C)c3c2CS(=O)(=O)c2ccccc2-3)cc1	60%
O=C(Nc1c(C(=O)Nc2cccc(F)c2)oc2ccccc12)c1cc2ccccc2o1	35% (active)
Oc1ccc(NCc2ccc(OCc3ccccc3)cc2)cc1	72%
COC(=O)c1ccccc1NC(=O)CN(c1ccc(Cl)cc1)S(=O)(=O)c1ccc(OC)cc1	72%

SMILES	survival
COc1ccc(N(C(=O)COc2c(C)cccc2C)S(=O)(=O)c2ccc(Cl)cc2)cc1	73%
Cc1ccc(-c2cc3ncc(C(=O)c4cc(Cl)c(C)cc4O)cn3n2)cc1	84%
CCOC(=O)N1CC=C2C(C#N)=C(N)C(C#N)(C#N)C(c3ccc(CC)cc3)C2C1 (centres undefined)	88%
COc1cc(OC)c(NC(=O)c2cc(C)nc3c2c(C)nn3-c2ccc(C)cc2)cc1Cl	103%
COc1ccc(C(CC(=O)Nc2cc(OC)c(OC)c(OC)c2)N2Cc3ccccc3C2=O)cc1 (centres undefined)	57%
COc1ccc(NC(=O)CSc2nc3ccccc3n2CC(=O)NCc2ccc(F)cc2)cc1	-5% (active)
Cc1ccc(CNC(=O)c2nc(SCc3cccc(C)c3)ncc2Cl)cc1	117%
CCOc1cc(CNC(=O)CN2CCSc3ccccc32)cc(OCC)c1OCC	85%
COC(=O)c1ccc(Oc2nc3c(c(=O)n(C)c(=O)n3C)n2Cc2ccc(Cl)c(Cl)c2)cc1	167%
COc1cc(NC(=O)Cn2c(=O)n(CC(=O)NCCc3ccc(OC)c(OC)c3)c(=O)c3sccc32)cc(OC)c1	49% (active)
COc1ccc(Cl)cc1NC(=O)c1noc2c1CCc1ccccc1-2	71%
Cc1ccc(NC(=O)CCCn2c(=O)c3cccn3c3cccnc32)cc1C	79%
CCc1ccc(NC(=O)c2sc3nc(C)c(Cl)c(C)c3c2NC(=O)c2ccccc2)cc1	76%
COc1ccc(C2NCCS2)cc1 (centres undefined)	65%
CCN(C(=O)CCc1nc(-c2ccc(C)cc2)no1)c1cccc(Cl)c1	-5% (active)
CCN(C(=O)Cn1c(=O)n(CCCS(=O)(=O)C2CCCCC2)c(=O)c2ccccc21)c1cccc(C)c1	87%
COC(=O)c1ccc(Cn2c(SCc3ccccc3)nc3ccncc32)cc1	45% (active)
N#Cc1ccccc1NC(=O)c1cccs1	93%
COc1cccc(NC(=O)Cn2cc(C(=O)C3CCCCC3)c3ccccc32)c1	79%
Cc1ccc(Cc2c(C)nc3nc(SCC(=O)NC(C)c4ccccc4)nn3c2C)cc1 (centres undefined)	53%
COc1ccc(-c2onc(C)c2C)cc1S(=O)(=O)N1CCN(c2cc(C)ccc2C)CC1	81%
